Some test systems named below: SR leukemia; RPMI-8226 leukemia; OVCAR-8 ovarian; OVCAR-5 ovarian; OVCAR-4 ovarian; SK-OV-3 ovarian; IGROV1 ovarian; OVCAR-3 ovarian; HS 578T breast; NCI/ADR-RES ovarian.
Assay in all cases: NCI-60 one-dose screen, 48 h (100 = growth as untreated, 0 = no growth, -100 = all killed)
Conditions in all cases: 10 µM unless noted

This is part of a sample that, as a whole, favours compounds with a hit. Of some 83,000 tested, about 20% had one in any assay.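 Method: cells in 96-well plates; compound added at one concentration; 48 h incubation; percent growth measured; values under 10 scored active.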 A number with no mark means an inactive call. Active and inactive are the calls of the source.

As for `Clc1ccc2c(c1)N(c1ncnc3ccc(-c4cnc5[nH]ncc5c4)cc13)CC2`, the growth is 24.3% in the test with SR leukemia; 16.9% in the test on RPMI-8226 leukemia; 30% with OVCAR-8 ovarian; 20.3% with OVCAR-5 ovarian; 26.9% in the test with OVCAR-4 ovarian; -1.55% (active) with SK-OV-3 ovarian. Besides, the growth in the test with IGROV1 ovarian is 0.128% (active); in the test with OVCAR-3 ovarian, 24.5%; in the test on HS 578T breast, -17% (active); with NCI/ADR-RES ovarian, 40.4%.
For the compound `COC(=O)c1c2c(c[n+]([O-])c1C)C(=O)C(NCc1ccccc1)=CC2=O`, the growth in the test with SR leukemia was 2.6% (active); with RPMI-8226 leukemia it was -24.5% (active); in the test with OVCAR-8 ovarian, -2.43% (active); with OVCAR-5 ovarian, -79.9% (active); in the test with OVCAR-4 ovarian, -97% (active); with SK-OV-3 ovarian, 8.1% (active). Further, the growth is -54.3% (active) with IGROV1 ovarian, -35.3% (active) in the test on OVCAR-3 ovarian, -15.3% (active) with HS 578T breast and -14.1% (active) with NCI/ADR-RES ovarian.
Regarding `O=C(c1ccc(-c2ccccc2)cc1)c1ccc([N+](=O)[O-])cc1`, the growth in the test with SR leukemia is 86.8%; in the test with RPMI-8226 leukemia, 66.1%; in the test on OVCAR-8 ovarian it was 104%; with OVCAR-5 ovarian, 120%; with OVCAR-4 ovarian, 105%; in the test with SK-OV-3 ovarian, -100% (active). Besides, the growth in the test on IGROV1 ovarian is 101%; with OVCAR-3 ovarian, 104%; in the test on HS 578T breast, 110%; in the test on NCI/ADR-RES ovarian it was 114%.
As to `O=S(=O)(Nc1ccc(Cl)cc1)c1ccc(-c2cnc(C3CC3)o2)cc1`, the growth is 9.93% (active) with SR leukemia; 15% with RPMI-8226 leukemia; 29.2% with OVCAR-8 ovarian; 43.9% in the test with OVCAR-5 ovarian; 63.7% in the test with OVCAR-4 ovarian; 30.2% with SK-OV-3 ovarian. The growth was 33% in the test with IGROV1 ovarian, -17.3% (active) in the test with OVCAR-3 ovarian, 4.3% (active) in the test with HS 578T breast and 4.42% (active) in the test on NCI/ADR-RES ovarian.
Turning to `CS(=O)(=O)Nc1cc(-c2ccc3ncnc(Nc4ccc5c(cnn5Cc5ccccn5)c4)c3c2)cnc1Cl`, the growth in the test with SR leukemia is 58.3%; in the test on RPMI-8226 leukemia, 68.8%; in the test with OVCAR-8 ovarian it was 90.3%; with OVCAR-5 ovarian, 68.5%; in the test on OVCAR-4 ovarian, 91.5%; in the test with SK-OV-3 ovarian, 89.7%. For the same compound, the growth with IGROV1 ovarian is 38.1%; in the test with OVCAR-3 ovarian, 44.1%; in the test with HS 578T breast, 25.4%; in the test on NCI/ADR-RES ovarian it was 93.3%.
`Cc1ccc2c3c(c(=O)[nH]c2c1)C1(C(C#N)=C(N)O3)c2cc(Br)ccc2-c2ccc(Br)cc21`: the growth is 22.2% in the test with SR leukemia; 14.8% with RPMI-8226 leukemia; 0.183% (active) in the test on OVCAR-8 ovarian; 18.3% with OVCAR-5 ovarian; -50% (active) with OVCAR-4 ovarian; 47.7% in the test on SK-OV-3 ovarian. Also, the growth in the test on IGROV1 ovarian was -13.2% (active); in the test with OVCAR-3 ovarian, -40.1% (active); in the test with HS 578T breast it was -5.5% (active); with NCI/ADR-RES ovarian, 54.1%.
`Clc1ccc(Sc2cnc(-c3ccccc3)o2)cc1`: the growth with SR leukemia is 90%; in the test on RPMI-8226 leukemia, 89.7%; in the test on OVCAR-8 ovarian, 99.2%; in the test on OVCAR-5 ovarian, 98.8%; with OVCAR-4 ovarian, 95.8%; in the test on SK-OV-3 ovarian, 101%. Moreover, the growth in the test on IGROV1 ovarian was 97%; in the test with OVCAR-3 ovarian, 97.5%; in the test with HS 578T breast, 99.1%; in the test on NCI/ADR-RES ovarian it was 108%.
As to `O=C(CCC(=O)N/N=C/c1ccccc1O)N/N=C/c1ccccc1O`, the growth with SR leukemia was 27%; in the test on RPMI-8226 leukemia it was 83%; with OVCAR-8 ovarian, 46.4%; with OVCAR-5 ovarian, 82.7%; with OVCAR-4 ovarian, 26.2%; with SK-OV-3 ovarian, 50.8%. For the same compound, the growth in the test on IGROV1 ovarian was 48.5%; with OVCAR-3 ovarian, 23.4%; with HS 578T breast, 76.9%; in the test with NCI/ADR-RES ovarian it was 46.9%.
Regarding `C=CCn1cc(-c2nc3ccccc3s2)c2cc(-c3ccc4c5c(cccc35)C(=O)N(N)C4=O)ccc21`, the growth with SR leukemia was 89.7%; in the test on RPMI-8226 leukemia it was 99.3%; in the test with OVCAR-8 ovarian, 102%; in the test on OVCAR-5 ovarian it was 103%; in the test with OVCAR-4 ovarian it was 97.8%; with SK-OV-3 ovarian, 95.3%. In addition, the growth in the test with IGROV1 ovarian is 69.8%; in the test with OVCAR-3 ovarian it was 100%; with HS 578T breast, 103%; with NCI/ADR-RES ovarian it was 96.5%.
As to `c1ccc(CNc2c3ccccc3nc3ccccc23)cc1`, the growth was 11.7% in the test with SR leukemia; 7.65% (active) with RPMI-8226 leukemia; 26.1% in the test with OVCAR-8 ovarian; 45.7% in the test on OVCAR-5 ovarian; 43.2% with OVCAR-4 ovarian; 46.7% in the test with SK-OV-3 ovarian. Further, the growth is 29.8% in the test with IGROV1 ovarian, 51.7% in the test with OVCAR-3 ovarian, 56.1% in the test with HS 578T breast and 37.6% in the test on NCI/ADR-RES ovarian.
Turning to `O=C(NNC(=O)c1ccc(-n2cc(-c3ccccc3)nn2)cc1)Nc1ccccc1`, the growth is 110% with SR leukemia; 102% in the test with RPMI-8226 leukemia; 95.9% in the test on OVCAR-8 ovarian; 120% with OVCAR-5 ovarian; 104% in the test with OVCAR-4 ovarian; 85.2% in the test with SK-OV-3 ovarian. Also, the growth in the test with IGROV1 ovarian was 103%; in the test with OVCAR-3 ovarian, 114%; with HS 578T breast it was 92.2%; with NCI/ADR-RES ovarian, 107%.
As for `COC(=O)c1ccc2c(c1)C(=O)c1c-2n(CCCN)c(=O)c2cc([N+](=O)[O-])ccc12`, the growth was -45.3% (active) in the test with SR leukemia; -40.4% (active) in the test on RPMI-8226 leukemia; -65.3% (active) in the test with OVCAR-8 ovarian; -74.2% (active) with OVCAR-5 ovarian; -77.1% (active) in the test with OVCAR-4 ovarian; -81.8% (active) with SK-OV-3 ovarian. Further, the growth is -81.7% (active) in the test on IGROV1 ovarian, -93.2% (active) in the test with OVCAR-3 ovarian, -71% (active) with HS 578T breast and -39.4% (active) in the test on NCI/ADR-RES ovarian.
With `Cc1cccc(N2CCN(CC(O)COc3ccc(Cl)cc3)CC2)c1` (stereo not given), the growth in the test with SR leukemia is 79.7%; in the test with RPMI-8226 leukemia it was 77.6%; with OVCAR-8 ovarian, 98.8%; in the test on OVCAR-5 ovarian it was 116%; in the test on OVCAR-4 ovarian, 115%; with SK-OV-3 ovarian it was -100% (active). For the same compound, the growth in the test on IGROV1 ovarian is 92.7%; in the test with OVCAR-3 ovarian, 111%; in the test with HS 578T breast, 115%; with NCI/ADR-RES ovarian, 105%.
For the compound `CCN1CCN(Cc2cn(CC(=O)Nc3ccc4c(ccn4Cc4ccccc4)c3)nn2)CC1`, the growth in the test with SR leukemia is 63.5%; in the test with RPMI-8226 leukemia, 85%; with OVCAR-8 ovarian, 99.7%; with OVCAR-5 ovarian it was 113%; in the test on OVCAR-4 ovarian, 97.4%; in the test on SK-OV-3 ovarian it was 92.7%. For the same compound, the growth in the test on IGROV1 ovarian was 105%; in the test with OVCAR-3 ovarian, 102%; with HS 578T breast it was 100%; with NCI/ADR-RES ovarian, 108%.
